# HT1080NT lethal – kills 2HG-producing HT-1080-NT fibrosarcoma cells; HT-1080-NT fibrosarcoma viability, CellTiter-Glo ATP luminescence, 48 h; Potency, µM (doses to about 46.1 µM), inactives show at the top dose activity, negative = less viability, actives largely listed as cytotoxic; 1.6% of 360,000 active;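 further: NT is the 2HG producing partner of a matched IDH1 knockdown line; potency means the concentration at half of the fitted maximal effect; 0% = DMSO-treated cells and -100% = media-only wells without cells; nearly all actives have a fitted effect of over 55% in size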
#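 750 cells/well, RPMI + 5% FBS; 2 h settle, compound pin-transfer, 48 h at 37 degrees C. CellTiter-Glo 10 min RT, luminescence. Normalized to DMSO and media-only wells.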
# DT40 TDP1 CPT – growth inhibition of DT40 Tdp1-/-;hTDP1 cells with camptothecin (screen for TDP1 inhibitors) | chicken DT40 Tdp1-/-;hTDP1 cells + 20 nM CPT, ATP luminescence, 48 h | Potency, µM (highest dose often 46.2 µM), inactives show top-dose activity change, negative = growth inhibition, most hits filed as inhibitors | 12% of 420,000 active | AID 686979; further: potency means the concentration at half of the fitted maximal effect; nearly all actives have a fitted effect of over 55% in size
#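 Chicken DT40 Tdp1-/- cells complemented with human TDP1, 400 cells/well, exposed to compounds plus 20 nM camptothecin for at least 48 h at 37 C; viability read as ATP content by CellTiter-Glo luminescence.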
# DT40 TDP1 no CPT – qHTS for Inhibitors of human tyrosyl-DNA phosphodiesterase 1 (TDP1): qHTS in cells in absence of CPT | Potency, µM (titrated, usually from 46.2 µM), for the others: top-dose activity change, negative = growth inhibition, actives largely listed as inhibitors | 15% of 420,000 active | DT40 Tdp1-/- hTDP1 cells, no CPT, ATP luminescence, 48 h | AID 686978, 2013; further: potency means the concentration at half of the fitted maximal effect; nearly all actives have a fitted effect of over 55% in size
#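 Luminescent ATP content (CellTiter-Glo) served as the growth readout. Knockout chicken DT40 cells expressing human TDP1 were exposed to compounds without camptothecin for a minimum 48 hr at 37 °C.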
# HT1080 IDH1KD tx – kills HT-1080 cells with IDH1 knockdown; HT-1080 IDH1 knockdown viability, ATP luminescence, 48 h; Potency, µM (titrated, usually from 46.1 µM), for inactives: at the highest dose activity, negative = toxicity, most hits filed as cytotoxic; 2% of 360,000 active; AID 686971;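 further: potency means the concentration at half of the fitted maximal effect; 0% = DMSO wells and -100% = cell-free medium wells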
#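 After a 2 h attachment period, IDH1KD HT-1080 cells took pin-transferred compound for 48 h at 37 °C; ATP-based luminescence after 10 min room-temperature reagent incubation reported viability.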
# IL1B secr inh – blocks inflammasome-driven IL-1 beta release | THP-1 LPS/ATP IL-1B secretion, AlphaLISA, 16 h; active compounds read low | activity change, % at 57.5 µM | 4.7% of 360,000 active | AID 743279; in the data active means activity change below about -50%; inconclusive means mostly about -30% to -49%
#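 Secreted IL-1B measured by AlphaLISA bead assay after 16 h compound exposure of THP-1 cells; compounds (final up to 57.5 uM) added 1 h before LPS (250 ng/mL) and ATP (1.25 mM) stimulation; lower signal means less secretion.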
# ELG1 DNA repair – ELG1-dependent DNA repair inhibition. HEK293T ELG1-luciferase reporter, luminescence, 16 h; DNA damage induced by 5-fluorouridine. Potency, µM (series often up to 46.1 µM), inactives show top-dose activity change, negative = inhibition, hits mostly inhibitors. 2.3% of 330,000 active; further: potency means the concentration at half of the fitted maximal effect; nearly all actives have a fitted effect of over 55% in size
#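 Reporter activity after DNA damage by 5-fluorouridine is monitored. Compound-treated cells incubate 16 hr at 37 °C, then ONE-Glo is added for 30 min before luminescence reading.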
# * = called active by the depositor; u = inconclusive; x = no result given; [ ] = dose if it differs, or a comment. Shown are actives, neighbours in structure and some others; about 19% of the full set was active somewhere. Unless noted, the call rests on the fitted dose curve; in most records, active means well fitted curve in the direction sought with a large enough effect; inconclusive means small, poorly fitted or top-dose-only effect, or another doubt; inactive means no such curve, though single readings can be large; an effect the other way counts as inactive or inconclusive. Unless noted, on the % scale 0 is the no-effect control and ±100 the full control effect.
SMILES,HT1080NT lethal,DT40 TDP1 CPT,DT40 TDP1 no CPT,HT1080 IDH1KD tx,IL1B secr inh,ELG1 DNA repair
O=C(CN1C(=O)NC2(CCCC2)C1=O)OCCOc1ccc(Br)cc1,5%,15µM*,18µM*,1%,-9,-1%
CCC(=O)Nc1nc2n(n1)C(c1ccc(OC)cc1)C=C(c1ccccc1)N2 (configuration not stated),x,x,x,x,x,-7%
CCSC1=NC(C)(C)C=C(/C=C/c2ccc(Cl)cc2Cl)N1,16µM*,u,16µM*,u,-93*,8%
CCOc1ccc2c(c1)ncn2Cc1ccccc1,2%,-4%,-26%,-8%,3,u
Cc1ccc2c(c1)N(C(=O)CCC(=O)NCc1cccc(F)c1)CCO2,0%,0%,13%,10%,-5,0%
Cc1ccc(C)c(S(=O)(=O)NCc2ccc(C(=O)N3CCCCCC3)cc2)c1,-6%,u,23µM*,-1%,5,-25%
Cc1n[nH]c(C)c1S(=O)(=O)N1CCCC(C(=O)Nc2ccc(Cl)cc2)C1 (configuration not stated),x,u,7.3µM*,x,x,x
CCOc1ccc2c(c1)C(c1ccc(C)cc1)=NNC(c1ccc(OC)cc1)=N2,u,u,-28%,-2%,u,-18%
C[C@@]12C(=O)N(c3cccc(F)c3)C(=O)N1[C@H](c1ccc(Cl)cc1)[C@@H]1C(=O)N(C3CCCCC3)C(=O)[C@@H]12,u,u,-23%,-24%,-12,-2%
COC(=O)c1ccccc1NC(=O)CCCn1c(C)c2cnn(-c3ccccc3)c(=O)c2c1C,x,-21%,-17%,x,x,x
CN(Cc1ccccc1)C(=O)C1CCN(S(=O)(=O)Cc2ccccc2)CC1,x,-2%,-20%,x,x,x
CCOC(=O)Cn1c(=N)n(Cc2ccccc2)c2ccccc21,1%,-6%,-25%,-2%,-8,0%
Cc1cc(C)n(Cc2ccc(NC(=O)c3nn(C)cc3[N+](=O)[O-])cc2)n1,10µM*,-3%,2%,6.3µM*,-63*,u
CC1(C)CC(=O)C2=C(C1)OC1=C(C(=O)CC(C)(C)C1)C2c1cccc([N+](=O)[O-])c1,1%,u,16µM*,1%,-14,x
N#Cc1c(-c2ccccc2)cc(C2CC2)nc1N,-11%,-17%,-27%,-21%,0,0%
COC(=O)C1=C(C(=O)OC)[C@@H]2N(Cc3ccccc3)c3ccccc3[C@@]23C[C@@H](C(=O)OC)N(C(=O)c2ccc(Br)cc2)C3=N1,-18%,u,18µM*,u,8,u
CC(C)n1c(-c2ccc(C(C)(C)C)cc2)n[nH]c1=S,-26%,11µM*,u,-23%,-17,18%
Cc1oc2ccc(O)c(CN3CCN(C)CC3)c2c1C(=O)Nc1ccc(C(C)C)cc1,x,16µM*,21µM*,x,x,x
O=C(NC1CC(=O)N(c2ccc(F)cc2)C1)c1cc2ccccc2o1 (configuration not stated),x,-18%,-13%,x,x,x
COc1ccc(CN2CCN(S(=O)(=O)c3ccccc3)CC2)c(OC)c1,3%,u,15µM*,7%,16,-8%
CCN1CCN(C(=O)c2sc3ncnc(N4CCc5ccccc5C4)c3c2C)CC1,-5%,u,u,-21%,-13,u
COC(=O)c1ccc(NC(=O)Cn2ccn3nc(-c4ccc(OC)cc4)cc3c2=O)cc1,x,-3%,-1%,x,x,x
Cn1c(CN2CCCCC2)nc2cc(NC(=O)c3ccc(F)cc3)ccc21,-30%,-28%,-1%,-7%,u,u
O=C(NCC(c1cccnc1)N1CCc2ccccc2C1)C(=O)Nc1ccc(F)cc1F (configuration not stated),x,15µM*,18µM*,x,x,x
CO/N=C(/C(=O)N[C@@H]1C(=O)N2C(C(=O)O)=C(COC(N)=O)CS[C@H]12)c1ccco1,x,u,11%,x,x,x
SMILES,HT1080NT lethal,DT40 TDP1 CPT,DT40 TDP1 no CPT,HT1080 IDH1KD tx,IL1B secr inh,ELG1 DNA repair
Cc1cc(Cl)c2oc(C(=O)N(C)Cc3nccn3C)c(C)c2c1,0%,16µM*,7.3µM*,-2%,-16,-17%
CCc1cnc2c(c1SCc1c(F)cccc1Cl)c(=O)n(C)c(=O)n2C,x,15µM*,26µM*,x,x,x
CCOc1ccc(CNn2cnnc2)cc1,7%,16µM*,u,8%,-16,1%
Cc1ccc(C)n1-c1nnc(N2CCCC(C(=O)NCc3ccc(Cl)cc3)C2)s1 (configuration not stated),x,u,9.2µM*,x,x,x
Cc1nc(-c2ccc(Cl)cc2)sc1C1(C)CC(c2cccc(F)c2)=NO1 (configuration not stated),18%,-1%,-1%,13%,4,u
O=C(Nc1ccncc1)C1C(=O)c2ccccc2N(Cc2ccccc2)C1=O (configuration not stated),x,1µM*,0.71µM*,x,x,x
CC1CCN(C(=O)c2scc3c2OCCO3)CC1,5%,-10%,-23%,5%,5,18µM*
C(=C\c1ccccc1)/CN1CCN(C(c2ccnc3ccccc23)c2nnnn2C2CCCCC2)CC1 (configuration not stated),u,23µM*,18µM*,u,u,x
COc1ccc(C(=O)/C=C/c2ccccc2)cc1,x,u,23µM*,x,x,x
O=C(Nc1cc(C(=O)NC2CCOCC2)c2c(c1)ncn2C1CCCC1)c1ccccc1,x,2%,-14%,x,x,x
Cc1ccc(OCc2cc(=O)n3c4c(sc3n2)CCCC4)cc1C,x,3%,-4%,x,x,x
Nc1nc(NC2CC2)c2ncn([C@@H]3C=C[C@@H](CO)C3)c2n1,x,12µM*,15µM*,x,x,x
COc1cc(/C=N/Nc2nc3ccccc3s2)cc([N+](=O)[O-])c1O,-7%,u,u,5%,-10,u
CCOC(=O)CSc1nc(-c2ccc(F)cc2)cc(C(F)(F)F)c1C#N,x,-4%,-21%,x,x,x
C=C(C)Cn1c(SCC(=O)c2ccc(Br)cc2)nc2sc3c(c2c1=O)CCCC3,x,5%,0%,x,x,x
NNC(=O)CN1C(c2ccccc2Br)=Nc2ccc(Br)cc2C1c1ccccc1 (configuration not stated),-3%,u,16µM*,-12%,-7,6%
CC(C)C[C@H](NC(=O)c1nc[nH]c1C(=O)N[C@@H](CC(C)C)C(=O)OC(C)(C)C)C(=O)OC(C)(C)C,u,23µM*,u,u,u,u
COc1cc(C2c3cc4c(cc3OC(Nc3ccc(C(=O)O)cc3)C2C)OCO4)cc(OC)c1OC (configuration not stated),0.52µM*,1.3µM*,1.2µM*,u,-8,x
CSc1ccc(/C=N/NC(=O)CNc2cccc3ccccc23)cc1,-9%,-3%,6%,-2%,25,24%
